Shown is part of a subset that was picked to be rich in hits.
RMI-FANCM inh – disruptors of RMI1/RMI2 association with MM2 peptide – biochemical, fluorescence polarization, human, primary screen | RMI core complex (RMI1/RMI2) binding to FANCM MM2 peptide, human | RMI core complex with F-MM2 peptide; active compounds read low | FP signal (polarization) at 33 µM | 70,000 tested, 0.58% active | AID 1159607, 2016; in the data active = FP signal below about 40
Active calls of the source: *; ! = not active in a repeat.

For COC(=O)c1c(NC(=O)CN2CCCCCC2)sc2c1CCCC2 the results were RMI-FANCM inh 73.
`COc1ccc(C(Nc2cc(C)on2)c2c(C)[nH]c3ccccc23)cc1OC` (configuration not stated) gave RMI-FANCM inh 58.
Screening CCOC(=O)CNC(c1ccccc1)c1cc(Br)ccc1NC(=O)c1ccccc1 (configuration not stated) returned RMI-FANCM inh 62.
Screening O=C(O)/C=C\C(=O)Nc1ccccc1OC(F)(F)F returned RMI-FANCM inh 53.
`NS(=O)(=O)c1cccc(NC(=O)c2cccnc2Sc2ccccc2)c1` gave RMI-FANCM inh 59.
`CC(=O)c1ccc(NC(=O)c2cc([N+](=O)[O-])cc([N+](=O)[O-])c2)cc1` gave RMI-FANCM inh 66.
For CC(C)(C)c1cc(NS(=O)(=O)c2ccc(Cl)c(C(F)(F)F)c2)cc(C(C)(C)C)c1 the results were RMI-FANCM inh 59.
For COc1ccc(SCC(=O)Nc2ccc3c(c2)C(=O)N(C)C3=O)cc1 the results were RMI-FANCM inh 66.
Screening Cc1ccc(Cn2cc(C(=O)NNC(=O)Nc3cccs3)ccc2=O)cc1 returned RMI-FANCM inh 63.
Fc1ccc2nc(NCc3cccnc3)sc2c1 was read as RMI-FANCM inh 66.
For COC(=O)N1CCc2c(sc(NC(=O)c3ccccc3)c2-c2nc3ccccc3s2)C1 the results were RMI-FANCM inh 70.
`Cc1nccnc1-c1ccnn1C(=O)Nc1cc(Cl)cc(Cl)c1` gave RMI-FANCM inh 56.
Cc1ccc(NS(C)(=O)=O)cc1N=Cc1cc(Cl)cc(Cl)c1O was read as RMI-FANCM inh 32.
For CC(=O)Nc1cccc(NC(=O)C(=O)NCCc2ccc(N(C)C)cc2)c1 the results were RMI-FANCM inh 87.
O=C(O)CCCS(=O)(=O)Cc1ccccc1 was read as RMI-FANCM inh 69.
For CCCN1CCCc2cc(CCNS(=O)(=O)c3cccc(F)c3)ccc21 the results were RMI-FANCM inh 17*.
NC(=O)Nc1ccc(F)cc1F was read as RMI-FANCM inh 57.
`Cc1ccc(C(=O)CSc2nnc3c(n2)[nH]c2ccccc23)cc1` gave RMI-FANCM inh 2*.
For C=CCOC(=O)C(C#N)c1nc2ccccc2nc1N1CCN(c2ccccc2)CC1 (configuration not stated) the results were RMI-FANCM inh 29*.
Cc1cc(-c2ccccn2)c(-c2cc(Cl)cc(Cl)c2)[nH]1 was read as RMI-FANCM inh 32*.
Cc1ccc(C(=O)NCC(c2ccsc2)N2CCCC2)cc1C (configuration not stated) was read as RMI-FANCM inh 87.
CC(C)c1cc(=O)n2c(n1)SCC2CC(=O)O (configuration not stated) was read as RMI-FANCM inh 72.
`O=C(Nc1ccc(F)c([N+](=O)[O-])c1)c1ccc(=O)n(Cc2ccccc2F)c1` gave RMI-FANCM inh 51.
O=S(=O)(Cc1ccccc1)N1CCN(c2cnccn2)CC1 was read as RMI-FANCM inh 64.
`CC(=O)OC[C@H]1O[C@@H](OCc2ccccc2)[C@H](OC(C)=O)[C@@H](OC(C)=O)[C@@H]1OC(C)=O` gave RMI-FANCM inh 54.
Screening O=C1c2c(O)ccc([N+](=O)[O-])c2C(=O)c2c(O)ccc([N+](=O)[O-])c21 returned RMI-FANCM inh -25*.
CC(=O)N1CCc2c(sc(NC(=O)CS(=O)(=O)c3ccc(Cl)cc3)c2C(N)=O)C1 was read as RMI-FANCM inh 15*.
Screening CC(=O)N1CCc2ccc(NC(=O)c3c(-c4ccccc4Cl)noc3C)cc21 returned RMI-FANCM inh 66.
`COc1ccc(-c2ccc(N3CCCC(C(=O)Nc4ccncc4)C3)nn2)cc1` (configuration not stated) gave RMI-FANCM inh 64.
`Cc1ccc(-c2csc(NC(=O)c3nc4ccccc4s3)n2)o1` gave RMI-FANCM inh 111.
Screening CCOC(=O)c1cnc(C(F)(F)F)nc1Sc1n[nH]c(-c2cccs2)n1 returned RMI-FANCM inh 54.
For Nc1ccccc1C(=O)NCCc1c[nH]c2ccccc12 the results were RMI-FANCM inh 59.
c1ccc(-c2ccc(-c3ccccc3)o2)cc1 was read as RMI-FANCM inh 58.
Screening O=c1c2scc(-c3ccccc3)c2ncn1Cc1cc(=O)n2ccccc2n1 returned RMI-FANCM inh -6*.
For CN(C)/C=C/C(=O)c1ccc(-c2cccs2)s1 the results were RMI-FANCM inh 63.
`CN(C)c1ccc(-c2nc3ccccc3c(=O)[nH]2)c(Cl)c1` gave RMI-FANCM inh 51.
`Cc1cc(O)c2c(c1)C(=O)c1cccc(O)c1C2=O` gave RMI-FANCM inh 50.
Screening CCc1c2c(nc3sc(C(=O)c4ccc(Cl)c(Cl)c4)c(N)c13)CC(C)(C)CC2=O returned RMI-FANCM inh -31*.
For CCOC(=O)N1CCc2c(sc(NC(=O)CS(=O)(=O)c3ccccc3)c2C#N)C1 the results were RMI-FANCM inh 65.
Screening CCOc1ccc(-c2nc(CSc3nc(-c4ccccc4)cc(=O)[nH]3)c(C)o2)cc1 returned RMI-FANCM inh 66.
O=[N+]([O-])c1ccc(S(=O)(=O)c2ccccc2)cc1OS(=O)(=O)c1ccc(F)cc1F was read as RMI-FANCM inh 50.
`CC(=O)c1ccc(OC(=O)c2ccc(Cl)cc2)cc1` gave RMI-FANCM inh 61.
`NCC(O)COc1ccc(Br)cc1` (configuration not stated) gave RMI-FANCM inh 58.
`Cc1ccc(C)c(S(=O)(=O)N2C(=S)NC(=O)C2Cc2ccccc2)c1` (configuration not stated) gave RMI-FANCM inh 75.
`O=C(Cn1cnc2ccccc21)N1CCOCC1` gave RMI-FANCM inh 58.
For Cc1ccc(C(=O)NN2C(=O)/C(=C/c3ccc(N(C)C)cc3)SC2=S)cc1 the results were RMI-FANCM inh 104.
Screening COC(=O)c1ccc(NC(=O)CSc2ncnc3ccccc23)cc1 returned RMI-FANCM inh 67.
`COc1cccc(CSc2nc(CC(=O)Nc3ccc(C)c(C)c3)cc(=O)[nH]2)c1` gave RMI-FANCM inh 64.
`CCOc1ccccc1N1C(=O)CNC1=S` gave RMI-FANCM inh 55.
Screening CCOc1ccc(OCCNS(=O)(=O)c2ccc(C(F)(F)F)cc2)cc1 returned RMI-FANCM inh 63.
`O=[N+]([O-])c1ccc(SCCOS(=O)(=O)c2cccc(C(F)(F)F)c2)c2nonc12` gave RMI-FANCM inh 46.
Cc1ccc(N2CCN(S(=O)(=O)c3cc(Cl)ccc3Cl)CC2)c(C)c1 was read as RMI-FANCM inh 64.
Cc1cccc(OCC(=O)Nc2cc(-c3cccs3)nn2-c2nc(C)cc(=O)[nH]2)c1 was read as RMI-FANCM inh 64.
CCCN1CCCc2cc(CCNS(C)(=O)=O)ccc21 was read as RMI-FANCM inh 24*.
CC(=O)N1CCN(C(=O)C(=O)NCCc2csc(-c3ccc(F)cc3)n2)CC1 was read as RMI-FANCM inh 113.
`COc1cccc(NC(=O)CSc2nc3c(c(=O)[nH]2)CN(Cc2ccc(F)cc2)CC3)c1` gave RMI-FANCM inh 62.
Screening Cc1ccc(-c2nc3c(c(SCC(=O)Nc4cccc(C(=O)O)c4)n2)Cc2ccccc2O3)cc1 returned RMI-FANCM inh 53.
`COC(=O)Nc1ccc2c(c1)NC(=O)C(C)(C)CO2` gave RMI-FANCM inh 66.
Screening O=c1c(-c2ccccc2)coc2cc(O)cc(O)c12 returned RMI-FANCM inh 33*.
Screening Cn1c(/C=C(\C#N)c2nc3ccccc3s2)ccc1-c1cccc(Cl)c1 returned RMI-FANCM inh 15*.
Cc1cccc(N2C(=O)/C(=C/C=C/c3ccco3)SC2=S)c1C was read as RMI-FANCM inh 9*.
CCOC(=O)N1CCN(C(c2ccccn2)c2c(-c3ccccc3)n(O)c3ccccc23)CC1 (configuration not stated) was read as RMI-FANCM inh 26*.
Cc1ccc(N/C=C(\C#N)c2nc3ccccc3[nH]2)cc1 was read as RMI-FANCM inh 63.
Screening Oc1c(Cl)cc(Cl)cc1C=Nc1nc2c(s1)CCCC2 returned RMI-FANCM inh 33.
Screening COc1ccc(Cl)c2sc(N(Cc3ccccn3)C(=O)C3CCCC3)nc12 returned RMI-FANCM inh 71.

High-throughput results (PubChem BioAssay)
